Test results published in publication PMC12529666, “Dysregulation of AGO2-miRNA dynamics underlies the AGO2-associated Lessel–Kreienkamp syndrome”.

B1: GTACTTTG (ssRNA)
RNA 1: GAGUUCUACAGUCCGACGAUCCCAACGUACUUUGCACCUGGAAUUCUCGGGUGCCAA
RNA 2: UGGAGUGUGACAAUGGUGUUUG
DNA 1: GATCGTCGGACTGTAGAACTC
DNA 2: TTGGCACCCGAGAATTCCA
modifications: constant regions annealed to DNA blockers; guide miR-122 5' phosphate
B2: GCACTTCG (ssRNA)
RNA 1: GAGUUCUACAGUCCGACGAUCCCAACGCACUUCGCACCUGGAAUUCUCGGGUGCCAA
RNA 2: UGGAGUGUGACAAUGGUGUUUG
DNA 1: GATCGTCGGACTGTAGAACTC
DNA 2: TTGGCACCCGAGAATTCCA
modifications: constant regions annealed to DNA blockers; guide miR-122 5' phosphate
B3: GCGCTCTG (ssRNA)
RNA 1: GAGUUCUACAGUCCGACGAUCCCAACGCGCUCUGCACCUGGAAUUCUCGGGUGCCAA
RNA 2: UGGAGUGUGACAAUGGUGUUUG
DNA 1: GATCGTCGGACTGTAGAACTC
DNA 2: TTGGCACCCGAGAATTCCA
modifications: constant regions annealed to DNA blockers; guide miR-122 5' phosphate
B4: GCGCTTCG (ssRNA)
RNA 1: GAGUUCUACAGUCCGACGAUCCCAACGCGCUUCGCACCUGGAAUUCUCGGGUGCCAA
RNA 2: UGGAGUGUGACAAUGGUGUUUG
DNA 1: GATCGTCGGACTGTAGAACTC
DNA 2: TTGGCACCCGAGAATTCCA
modifications: constant regions annealed to DNA blockers; guide miR-122 5' phosphate
B5: ACACTTCG (ssRNA)
RNA 1: GAGUUCUACAGUCCGACGAUCCCAACACACUUCGCACCUGGAAUUCUCGGGUGCCAA
RNA 2: UGGAGUGUGACAAUGGUGUUUG
DNA 1: GATCGTCGGACTGTAGAACTC
DNA 2: TTGGCACCCGAGAATTCCA
modifications: constant regions annealed to DNA blockers; guide miR-122 5' phosphate
B6: GCATTCCG (ssRNA)
RNA 1: GAGUUCUACAGUCCGACGAUCCCAACGCAUUCCGCACCUGGAAUUCUCGGGUGCCAA
RNA 2: UGGAGUGUGACAAUGGUGUUUG
DNA 1: GATCGTCGGACTGTAGAACTC
DNA 2: TTGGCACCCGAGAATTCCA
modifications: constant regions annealed to DNA blockers; guide miR-122 5' phosphate
B7: GTATTCTG (ssRNA)
RNA 1: GAGUUCUACAGUCCGACGAUCCCAACGUAUUCUGCACCUGGAAUUCUCGGGUGCCAA
RNA 2: UGGAGUGUGACAAUGGUGUUUG
DNA 1: GATCGTCGGACTGTAGAACTC
DNA 2: TTGGCACCCGAGAATTCCA
modifications: constant regions annealed to DNA blockers; guide miR-122 5' phosphate
B8: ATATCCCG (ssRNA)
RNA 1: GAGUUCUACAGUCCGACGAUCCCAACAUAUCCCGCACCUGGAAUUCUCGGGUGCCAA
RNA 2: UGGAGUGUGACAAUGGUGUUUG
DNA 1: GATCGTCGGACTGTAGAACTC
DNA 2: TTGGCACCCGAGAATTCCA
modifications: constant regions annealed to DNA blockers; guide miR-122 5' phosphate
B9: ATGCTCTA (ssRNA)
RNA 1: GAGUUCUACAGUCCGACGAUCCCAACAUGCUCUACACCUGGAAUUCUCGGGUGCCAA
RNA 2: UGGAGUGUGACAAUGGUGUUUG
DNA 1: GATCGTCGGACTGTAGAACTC
DNA 2: TTGGCACCCGAGAATTCCA
modifications: constant regions annealed to DNA blockers; guide miR-122 5' phosphate
B10: GTGCCTCG (ssRNA)
RNA 1: GAGUUCUACAGUCCGACGAUCCCAACGUGCCUCGCACCUGGAAUUCUCGGGUGCCAA
RNA 2: UGGAGUGUGACAAUGGUGUUUG
DNA 1: GATCGTCGGACTGTAGAACTC
DNA 2: TTGGCACCCGAGAATTCCA
modifications: constant regions annealed to DNA blockers; guide miR-122 5' phosphate
B11: GCGTCCTG (ssRNA)
RNA 1: GAGUUCUACAGUCCGACGAUCCCAACGCGUCCUGCACCUGGAAUUCUCGGGUGCCAA
RNA 2: UGGAGUGUGACAAUGGUGUUUG
DNA 1: GATCGTCGGACTGTAGAACTC
DNA 2: TTGGCACCCGAGAATTCCA
modifications: constant regions annealed to DNA blockers; guide miR-122 5' phosphate
B12: GTGCCCCG (ssRNA)
RNA 1: GAGUUCUACAGUCCGACGAUCCCAACGUGCCCCGCACCUGGAAUUCUCGGGUGCCAA
RNA 2: UGGAGUGUGACAAUGGUGUUUG
DNA 1: GATCGTCGGACTGTAGAACTC
DNA 2: TTGGCACCCGAGAATTCCA
modifications: constant regions annealed to DNA blockers; guide miR-122 5' phosphate
B13: GCGTCCCG (ssRNA)
RNA 1: GAGUUCUACAGUCCGACGAUCCCAACGCGUCCCGCACCUGGAAUUCUCGGGUGCCAA
RNA 2: UGGAGUGUGACAAUGGUGUUUG
DNA 1: GATCGTCGGACTGTAGAACTC
DNA 2: TTGGCACCCGAGAATTCCA
modifications: constant regions annealed to DNA blockers; guide miR-122 5' phosphate
B14: ACGCTTTA (ssRNA)
RNA 1: GAGUUCUACAGUCCGACGAUCCCAACACGCUUUACACCUGGAAUUCUCGGGUGCCAA
RNA 2: UGGAGUGUGACAAUGGUGUUUG
DNA 1: GATCGTCGGACTGTAGAACTC
DNA 2: TTGGCACCCGAGAATTCCA
modifications: constant regions annealed to DNA blockers; guide miR-122 5' phosphate
B15: GTGTTCCG (ssRNA)
RNA 1: GAGUUCUACAGUCCGACGAUCCCAACGUGUUCCGCACCUGGAAUUCUCGGGUGCCAA
RNA 2: UGGAGUGUGACAAUGGUGUUUG
DNA 1: GATCGTCGGACTGTAGAACTC
DNA 2: TTGGCACCCGAGAATTCCA
modifications: constant regions annealed to DNA blockers; guide miR-122 5' phosphate
B16: ACACCTCG (ssRNA)
RNA 1: GAGUUCUACAGUCCGACGAUCCCAACACACCUCGCACCUGGAAUUCUCGGGUGCCAA
RNA 2: UGGAGUGUGACAAUGGUGUUUG
DNA 1: GATCGTCGGACTGTAGAACTC
DNA 2: TTGGCACCCGAGAATTCCA
modifications: constant regions annealed to DNA blockers; guide miR-122 5' phosphate
B17: GTGCTTTA (ssRNA)
RNA 1: GAGUUCUACAGUCCGACGAUCCCAACGUGCUUUACACCUGGAAUUCUCGGGUGCCAA
RNA 2: UGGAGUGUGACAAUGGUGUUUG
DNA 1: GATCGTCGGACTGTAGAACTC
DNA 2: TTGGCACCCGAGAATTCCA
modifications: constant regions annealed to DNA blockers; guide miR-122 5' phosphate
B18: ATGTTCTA (ssRNA)
RNA 1: GAGUUCUACAGUCCGACGAUCCCAACAUGUUCUACACCUGGAAUUCUCGGGUGCCAA
RNA 2: UGGAGUGUGACAAUGGUGUUUG
DNA 1: GATCGTCGGACTGTAGAACTC
DNA 2: TTGGCACCCGAGAATTCCA
modifications: constant regions annealed to DNA blockers; guide miR-122 5' phosphate
B19: GTGCCCTG (ssRNA)
RNA 1: GAGUUCUACAGUCCGACGAUCCCAACGUGCCCUGCACCUGGAAUUCUCGGGUGCCAA
RNA 2: UGGAGUGUGACAAUGGUGUUUG
DNA 1: GATCGTCGGACTGTAGAACTC
DNA 2: TTGGCACCCGAGAATTCCA
modifications: constant regions annealed to DNA blockers; guide miR-122 5' phosphate
B20: GCGTCTTG (ssRNA)
RNA 1: GAGUUCUACAGUCCGACGAUCCCAACGCGUCUUGCACCUGGAAUUCUCGGGUGCCAA
RNA 2: UGGAGUGUGACAAUGGUGUUUG
DNA 1: GATCGTCGGACTGTAGAACTC
DNA 2: TTGGCACCCGAGAATTCCA
modifications: constant regions annealed to DNA blockers; guide miR-122 5' phosphate
B21: GTACCTCG (ssRNA)
RNA 1: GAGUUCUACAGUCCGACGAUCCCAACGUACCUCGCACCUGGAAUUCUCGGGUGCCAA
RNA 2: UGGAGUGUGACAAUGGUGUUUG
DNA 1: GATCGTCGGACTGTAGAACTC
DNA 2: TTGGCACCCGAGAATTCCA
modifications: constant regions annealed to DNA blockers; guide miR-122 5' phosphate
B22: GTATCCTG (ssRNA)
RNA 1: GAGUUCUACAGUCCGACGAUCCCAACGUAUCCUGCACCUGGAAUUCUCGGGUGCCAA
RNA 2: UGGAGUGUGACAAUGGUGUUUG
DNA 1: GATCGTCGGACTGTAGAACTC
DNA 2: TTGGCACCCGAGAATTCCA
modifications: constant regions annealed to DNA blockers; guide miR-122 5' phosphate

Assays:
Assay in all cases: RNA Bind-n-Seq (nitrocellulose filter binding and sequencing); miR-122 guide loaded in AGO2; 60 min incubation; 30 mM Tris pH 8.0, 100 mM potassium acetate, 2 mM magnesium acetate, 0.5 mM TCEP, 0.005% NP-40, 0.01 mg/ml yeast tRNA; 3 nM AGO2-miR-122, 100 nM RNA library; 60; high values mean tight binding
Conditions in all cases: protein: recombinant; tags: His6 (N-terminal, pFastBac HTA)
AGO2 L192P = AGO2 L192P (Homo sapiens, UniProt Q9UKV8 1-859, L192P;S387D;S824A;S828D;S831D;S834A)
Outline: (§1)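 Fold enrichment is each target's read fraction divided by its read fraction in the input library. Sf9 insect cells expressed His-tagged AGO2 from baculovirus; the protein was loaded with a synthetic guide RNA and purified by Ni-NTA and a biotinylated capture oligo. The bound RNA was extracted, reverse-transcribed, barcode-amplified and sequenced on Illumina.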

AGO2 A367P = AGO2 A367P (Homo sapiens, UniProt Q9UKV8 1-859, A367P;S387D;S824A;S828D;S831D;S834A)
Outline: as §1

AGO2 T357M = AGO2 T357M (Homo sapiens, UniProt Q9UKV8 1-859, T357M;S387D;S824A;S828D;S831D;S834A)
Outline: as §1

AGO2 F182del = AGO2 F182del (Homo sapiens, UniProt Q9UKV8 1-859, S387D;S824A;S828D;S831D;S834A;del182-182)
Outline: as §1

Chain of AGO2 F182del (Q9UKV8 other isoform, or with tags, fused parts or gaps S387D;S824A;S828D;S831D;S834A;del182-182): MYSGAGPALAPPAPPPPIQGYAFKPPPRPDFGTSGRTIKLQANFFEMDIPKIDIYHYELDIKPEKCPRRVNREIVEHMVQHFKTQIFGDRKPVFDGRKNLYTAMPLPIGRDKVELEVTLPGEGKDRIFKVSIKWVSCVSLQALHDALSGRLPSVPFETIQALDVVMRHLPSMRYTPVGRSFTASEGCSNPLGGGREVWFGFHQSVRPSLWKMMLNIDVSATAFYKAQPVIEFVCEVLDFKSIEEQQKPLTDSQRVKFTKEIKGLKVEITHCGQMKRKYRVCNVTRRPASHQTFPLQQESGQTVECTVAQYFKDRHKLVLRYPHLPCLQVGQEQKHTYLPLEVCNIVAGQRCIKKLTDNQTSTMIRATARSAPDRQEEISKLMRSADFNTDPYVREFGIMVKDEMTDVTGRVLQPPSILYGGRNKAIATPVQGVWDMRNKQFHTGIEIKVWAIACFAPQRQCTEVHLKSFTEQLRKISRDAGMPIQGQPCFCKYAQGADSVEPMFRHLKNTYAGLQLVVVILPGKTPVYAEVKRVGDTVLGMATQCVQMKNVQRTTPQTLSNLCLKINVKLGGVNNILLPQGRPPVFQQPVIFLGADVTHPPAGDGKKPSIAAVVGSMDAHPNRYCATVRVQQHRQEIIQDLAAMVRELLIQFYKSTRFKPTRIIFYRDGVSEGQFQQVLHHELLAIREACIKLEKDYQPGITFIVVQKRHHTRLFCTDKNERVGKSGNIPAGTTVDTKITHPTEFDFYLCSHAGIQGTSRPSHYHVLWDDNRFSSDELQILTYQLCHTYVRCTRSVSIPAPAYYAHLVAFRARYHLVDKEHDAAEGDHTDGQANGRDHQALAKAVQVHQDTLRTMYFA
Chain of AGO2 L192P (Q9UKV8 whole entry L192P/S387D/S824A/S828D/S831D/S834A): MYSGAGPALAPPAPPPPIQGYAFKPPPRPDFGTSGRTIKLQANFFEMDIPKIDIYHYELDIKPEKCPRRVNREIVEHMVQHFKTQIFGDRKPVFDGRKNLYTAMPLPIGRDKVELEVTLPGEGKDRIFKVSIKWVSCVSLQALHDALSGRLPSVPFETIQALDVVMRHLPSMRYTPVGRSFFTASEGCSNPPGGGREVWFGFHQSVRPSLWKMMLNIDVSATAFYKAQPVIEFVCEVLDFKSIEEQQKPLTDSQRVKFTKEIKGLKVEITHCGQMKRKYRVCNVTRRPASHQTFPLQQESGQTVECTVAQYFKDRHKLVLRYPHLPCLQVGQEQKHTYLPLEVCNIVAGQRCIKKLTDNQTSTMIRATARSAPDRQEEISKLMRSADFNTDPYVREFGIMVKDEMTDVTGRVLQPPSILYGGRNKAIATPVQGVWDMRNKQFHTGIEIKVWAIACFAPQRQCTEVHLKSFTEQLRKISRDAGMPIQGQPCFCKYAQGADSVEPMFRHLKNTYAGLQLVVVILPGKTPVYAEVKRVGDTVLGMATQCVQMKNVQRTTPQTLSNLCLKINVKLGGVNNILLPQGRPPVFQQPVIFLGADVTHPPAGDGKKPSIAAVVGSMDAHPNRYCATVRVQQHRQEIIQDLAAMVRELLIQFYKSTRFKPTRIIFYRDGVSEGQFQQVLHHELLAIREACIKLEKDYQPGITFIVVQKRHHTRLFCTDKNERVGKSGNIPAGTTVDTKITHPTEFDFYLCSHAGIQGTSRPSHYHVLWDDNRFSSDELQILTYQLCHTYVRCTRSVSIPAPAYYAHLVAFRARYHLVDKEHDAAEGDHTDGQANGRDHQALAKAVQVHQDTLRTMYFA
Chain of AGO2 T357M (Q9UKV8 whole entry T357M/S387D/S824A/S828D/S831D/S834A): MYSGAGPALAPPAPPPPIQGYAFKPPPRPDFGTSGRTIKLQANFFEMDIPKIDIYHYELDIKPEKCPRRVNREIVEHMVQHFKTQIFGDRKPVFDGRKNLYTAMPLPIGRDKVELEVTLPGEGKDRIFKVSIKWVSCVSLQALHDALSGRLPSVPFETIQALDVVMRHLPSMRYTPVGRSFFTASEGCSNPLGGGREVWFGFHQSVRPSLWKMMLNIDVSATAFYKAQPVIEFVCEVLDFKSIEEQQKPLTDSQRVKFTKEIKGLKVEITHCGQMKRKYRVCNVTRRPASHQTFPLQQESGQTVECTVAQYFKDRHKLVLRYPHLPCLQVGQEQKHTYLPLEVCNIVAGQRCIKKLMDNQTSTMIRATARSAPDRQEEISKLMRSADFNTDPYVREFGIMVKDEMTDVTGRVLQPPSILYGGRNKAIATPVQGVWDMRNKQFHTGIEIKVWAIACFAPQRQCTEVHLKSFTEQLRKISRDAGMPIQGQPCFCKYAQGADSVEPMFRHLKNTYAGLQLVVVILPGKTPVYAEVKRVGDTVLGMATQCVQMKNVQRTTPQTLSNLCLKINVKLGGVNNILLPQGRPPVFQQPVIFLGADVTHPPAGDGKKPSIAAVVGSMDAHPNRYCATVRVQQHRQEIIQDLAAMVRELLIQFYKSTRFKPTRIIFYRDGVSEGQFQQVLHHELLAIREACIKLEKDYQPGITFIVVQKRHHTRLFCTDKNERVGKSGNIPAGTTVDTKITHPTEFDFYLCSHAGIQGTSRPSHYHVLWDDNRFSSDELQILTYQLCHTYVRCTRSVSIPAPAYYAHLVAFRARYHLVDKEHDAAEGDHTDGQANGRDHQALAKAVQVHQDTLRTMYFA
Chain of AGO2 A367P (Q9UKV8 whole entry A367P/S387D/S824A/S828D/S831D/S834A): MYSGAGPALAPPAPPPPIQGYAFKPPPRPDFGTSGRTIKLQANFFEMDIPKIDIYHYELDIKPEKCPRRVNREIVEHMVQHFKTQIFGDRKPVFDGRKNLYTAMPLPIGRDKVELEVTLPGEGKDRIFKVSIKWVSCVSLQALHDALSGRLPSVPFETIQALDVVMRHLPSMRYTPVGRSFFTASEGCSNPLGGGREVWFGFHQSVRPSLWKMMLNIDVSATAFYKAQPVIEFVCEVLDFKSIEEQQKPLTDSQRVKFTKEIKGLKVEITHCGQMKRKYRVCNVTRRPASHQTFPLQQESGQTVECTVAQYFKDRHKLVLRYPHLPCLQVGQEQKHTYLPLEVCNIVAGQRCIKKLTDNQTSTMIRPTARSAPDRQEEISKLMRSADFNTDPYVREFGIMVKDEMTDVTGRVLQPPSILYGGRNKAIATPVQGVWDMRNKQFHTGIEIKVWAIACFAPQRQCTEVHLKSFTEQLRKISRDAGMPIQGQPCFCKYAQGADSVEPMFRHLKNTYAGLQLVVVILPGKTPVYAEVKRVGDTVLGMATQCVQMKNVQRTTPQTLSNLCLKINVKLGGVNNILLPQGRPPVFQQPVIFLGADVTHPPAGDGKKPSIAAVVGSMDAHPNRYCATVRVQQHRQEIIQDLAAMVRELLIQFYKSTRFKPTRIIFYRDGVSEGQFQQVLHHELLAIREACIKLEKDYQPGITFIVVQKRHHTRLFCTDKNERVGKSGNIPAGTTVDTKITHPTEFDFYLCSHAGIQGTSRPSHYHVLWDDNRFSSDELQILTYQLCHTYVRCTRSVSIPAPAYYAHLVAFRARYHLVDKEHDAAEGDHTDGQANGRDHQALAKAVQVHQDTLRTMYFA

Binder	binding signal (AGO2 L192P)	binding signal (AGO2 A367P)	binding signal (AGO2 T357M)	binding signal (AGO2 F182del)
B1	0.365 fold enrichment over input	0.121 fold enrichment over input	0.46 fold enrichment over input	–
B2	0.348 fold enrichment over input	0.147 fold enrichment over input	0.471 fold enrichment over input	–
B3	0.371 fold enrichment over input	0.163 fold enrichment over input	0.565 fold enrichment over input	–
B4	0.354 fold enrichment over input	0.148 fold enrichment over input	0.531 fold enrichment over input	–
B5	0.433 fold enrichment over input	0.201 fold enrichment over input	0.541 fold enrichment over input	0.152 fold enrichment over input
B6	0.436 fold enrichment over input	0.171 fold enrichment over input	0.548 fold enrichment over input	–
B7	0.39 fold enrichment over input	0.139 fold enrichment over input	0.506 fold enrichment over input	–
B8	0.335 fold enrichment over input	–	0.422 fold enrichment over input	–
B9	0.443 fold enrichment over input	0.171 fold enrichment over input	0.526 fold enrichment over input	–
B10	0.431 fold enrichment over input	0.162 fold enrichment over input	0.57 fold enrichment over input	–
B11	0.38 fold enrichment over input	0.156 fold enrichment over input	0.56 fold enrichment over input	–
B12	0.406 fold enrichment over input	0.159 fold enrichment over input	0.568 fold enrichment over input	–
B13	0.366 fold enrichment over input	0.15 fold enrichment over input	0.539 fold enrichment over input	–
B14	0.468 fold enrichment over input	0.195 fold enrichment over input	0.588 fold enrichment over input	0.135 fold enrichment over input
B15	0.408 fold enrichment over input	0.144 fold enrichment over input	0.544 fold enrichment over input	–
B16	0.412 fold enrichment over input	0.179 fold enrichment over input	0.471 fold enrichment over input	0.256 fold enrichment over input
B17	0.489 fold enrichment over input	0.185 fold enrichment over input	0.644 fold enrichment over input	–
B18	0.469 fold enrichment over input	0.206 fold enrichment over input	0.606 fold enrichment over input	0.182 fold enrichment over input
B19	0.425 fold enrichment over input	0.161 fold enrichment over input	0.581 fold enrichment over input	–
B20	0.395 fold enrichment over input	0.141 fold enrichment over input	0.547 fold enrichment over input	–
B21	0.347 fold enrichment over input	0.125 fold enrichment over input	0.419 fold enrichment over input	–
B22	0.337 fold enrichment over input	0.123 fold enrichment over input	0.449 fold enrichment over input	–
